Test results reported in PubChem BioAssay (Tox21).
Records with an inconclusive call do not appear. Where a call stands in place of a potency, no number is given. Activity calls are given as the source filed them. Unless noted, calls come from the whole dose curve.

test: qHTS assay for small molecules that induce genotoxicity in human embryonic kidney cells expressing luciferase-tagged ATAD5 (AID 651632; active = well fitted activation curve with a large enough effect in the repeat runs; note: nearly all actives have a fitted effect of over 15% in size); conditions: HEK293T ATAD5-luciferase induction, 16 h; series mostly up to 83.3 µM
In short: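 Genotoxicity read-out via ATAD5-luciferase: HEK293T cells, 16 hr compound incubation at 37C, Amplite detection.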

Structure (SMILES) | Potency
CC(C)C[C@@H](N)C(=O)O | inactive
CCCCCCCCCCCCSC | inactive
C=CCOCC(O)CO (stereo unspecified) | inactive
CC(=O)Oc1cccc(C)c1 | inactive
CC1=CCC(O)(C(C)C)CC1 (stereo unspecified) | inactive
CCOC(=O)COC(=O)c1ccccc1C(=O)OCC | inactive
COC(=O)Nc1ccc(Cl)c(Cl)c1 | inactive
CCCCCCC1CCC(=O)O1 (stereo unspecified) | inactive
CC[C@H]1OC(=O)[C@H](C)[C@@H](O[C@H]2C[C@@](C)(OC)[C@@H](O)[C@H](C)O2)[C@H](C)[C@@H](O[C@@H]2O[C@H](C)C[C@H](N(C)C)[C@H]2O)[C@](C)(OC)C[C@@H](C)C(=O)[C@H](C)[C@@H](O)[C@]1(C)O | inactive
C=CC(C)(CCC=C(C)C)OC(=O)CC (stereo unspecified) | inactive
CC(=O)c1ccc2ccccc2c1 | inactive
CC(C)(C)C(=O)Oc1ccc(S(=O)(=O)Nc2ccccc2C(=O)NCC(=O)O)cc1 | inactive
CC(N)C12CC3CC(CC(C3)C1)C2 (stereo unspecified) | inactive
O=C(O)c1cc(C(=O)O)cc(C(=O)O)c1 | inactive
CCC(=O)OCc1ccccc1 | inactive
CC(C)C1CCC(O)CC1 (stereo unspecified) | inactive
COc1cc(C(=O)OC(COCCC(C)C)CN2CCOCC2)cc(OC)c1OC (stereo unspecified) | inactive

test: qHTS assay for small molecule agonists of the p53 signaling pathway - cell viability (AID 651633); conditions: p53RE-bla HCT-116 viability, ATP luminescence, 16 h; series mostly up to 83.3 µM;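 note: p53RE-bla HCT reporter cells with a stable beta-lactamase p53 reporter; nearly all actives have a fitted effect of over 30% in size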
In short: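 p53RE-bla cells, seeded at 4,000 per well and rested 5 h at 37 C/5% CO2, received compounds in DMSO for 16 h at 37 C. CellTiter-Glo was then added, and luminescence was read after 30 min at room temperature to gauge cytotoxicity.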

Structure (SMILES) | Potency
CCCc1nn(C)c2c(=O)[nH]c(-c3cc(S(=O)(=O)N4CCN(C)CC4)ccc3OCC)nc12 | inactive
CO[C@@]1(NC(=O)CSC[C@@H](N)C(=O)O)C(=O)N2C(C(=O)O)=C(CSc3nnnn3C)CS[C@@H]21 | inactive
CN(C)CCN(C)CCN(C)C | inactive
Cc1ccc(C(=O)Nc2ccc(S(=O)(=O)O)c3cc(S(=O)(=O)O)cc(S(=O)(=O)O)c23)cc1NC(=O)c1cccc(NC(=O)Nc2cccc(C(=O)Nc3cc(C(=O)Nc4ccc(S(=O)(=O)O)c5cc(S(=O)(=O)O)cc(S(=O)(=O)O)c45)ccc3C)c2)c1 | inactive
C=C(C)C(=O)OCCOCCOCCOCCOC(=O)C(=C)C | inactive
OCCCCCO | inactive
CO[Si](C)(OC)c1ccccc1 | inactive
CC1=NS(=O)(=O)c2cc(Cl)ccc2N1 | inactive
CCOC(=O)CCC(=O)OCC | inactive
CC1(C)[C@@H]2CC[C@@]1(C)[C@H](O)C2 | inactive
CCCC(C)C(=O)OCC (stereo unspecified) | inactive
CCCCS(=O)(=O)N[C@@H](Cc1ccc(OCCCCC2CCNCC2)cc1)C(=O)O | inactive
c1coc(CNc2ncnc3nc[nH]c23)c1 | inactive
CCOC(=O)COc1cc(-n2ncc(C(F)(F)F)c(C)c2=O)c(F)cc1Cl | inactive
CC(C)CCCO | inactive
CC(=O)N1C[C@H](O)C[C@H]1C(=O)O | inactive
O=S(=O)(O)c1cccc2c(S(=O)(=O)O)cccc12 | inactive
C=CN1CCCCCC1=O | inactive

Structure (SMILES) | Potency
C[N+]1(C)[C@@H]2CC(OC(=O)[C@H](CO)c3ccccc3)C[C@H]1[C@@H]1O[C@@H]12 (stereo partly specified) | inactive
CC(C)C[C@@H](N)C(=O)O | inactive
CCCCCCCCCCCCSC | inactive
C=CCOCC(O)CO (stereo unspecified) | inactive
CC(=O)Oc1cccc(C)c1 | inactive
CC1=CCC(O)(C(C)C)CC1 (stereo unspecified) | inactive
CCOC(=O)COC(=O)c1ccccc1C(=O)OCC | inactive
COC(=O)Nc1ccc(Cl)c(Cl)c1 | inactive
CCCCCCC1CCC(=O)O1 (stereo unspecified) | inactive
CC[C@H]1OC(=O)[C@H](C)[C@@H](O[C@H]2C[C@@](C)(OC)[C@@H](O)[C@H](C)O2)[C@H](C)[C@@H](O[C@@H]2O[C@H](C)C[C@H](N(C)C)[C@H]2O)[C@](C)(OC)C[C@@H](C)C(=O)[C@H](C)[C@@H](O)[C@]1(C)O | inactive
C=CC(C)(CCC=C(C)C)OC(=O)CC (stereo unspecified) | inactive
CC(=O)c1ccc2ccccc2c1 | inactive
CC(C)(C)C(=O)Oc1ccc(S(=O)(=O)Nc2ccccc2C(=O)NCC(=O)O)cc1 | inactive
CC(N)C12CC3CC(CC(C3)C1)C2 (stereo unspecified) | inactive
O=C(O)c1cc(C(=O)O)cc(C(=O)O)c1 | inactive
CCC(=O)OCc1ccccc1 | inactive
CC(C)C1CCC(O)CC1 (stereo unspecified) | inactive
COc1cc(C(=O)OC(COCCC(C)C)CN2CCOCC2)cc(OC)c1OC (stereo unspecified) | inactive

test: qHTS assay for small molecules that induce genotoxicity in human embryonic kidney cells expressing luciferase-tagged ATAD5 - cell viability (AID 651634); conditions: HEK293T ATAD5-luc cells viability, CellTiter-Fluor, 15.5 h; series mostly up to 83.3 µM; note: nearly all actives have a fitted effect of over 25% in size
In short: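 Live-cell protease activity (CellTiter-Fluor, fluorescence) indicates viability. HEK293T cells with luciferase-tagged ATAD5; 15.5 hr compound treatment at 37C.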

Structure (SMILES) | Potency
CCCc1nn(C)c2c(=O)[nH]c(-c3cc(S(=O)(=O)N4CCN(C)CC4)ccc3OCC)nc12 | inactive
CO[C@@]1(NC(=O)CSC[C@@H](N)C(=O)O)C(=O)N2C(C(=O)O)=C(CSc3nnnn3C)CS[C@@H]21 | inactive
CN(C)CCN(C)CCN(C)C | inactive
Cc1ccc(C(=O)Nc2ccc(S(=O)(=O)O)c3cc(S(=O)(=O)O)cc(S(=O)(=O)O)c23)cc1NC(=O)c1cccc(NC(=O)Nc2cccc(C(=O)Nc3cc(C(=O)Nc4ccc(S(=O)(=O)O)c5cc(S(=O)(=O)O)cc(S(=O)(=O)O)c45)ccc3C)c2)c1 | inactive
C=C(C)C(=O)OCCOCCOCCOCCOC(=O)C(=C)C | inactive
OCCCCCO | inactive
CO[Si](C)(OC)c1ccccc1 | inactive
CC1=NS(=O)(=O)c2cc(Cl)ccc2N1 | inactive
CCOC(=O)CCC(=O)OCC | inactive
CC1(C)[C@@H]2CC[C@@]1(C)[C@H](O)C2 | inactive
CCCC(C)C(=O)OCC (stereo unspecified) | inactive
c1coc(CNc2ncnc3nc[nH]c23)c1 | inactive
CCOC(=O)COc1cc(-n2ncc(C(F)(F)F)c(C)c2=O)c(F)cc1Cl | inactive
CC(C)CCCO | inactive
CC(=O)N1C[C@H](O)C[C@H]1C(=O)O | inactive
O=S(=O)(O)c1cccc2c(S(=O)(=O)O)cccc12 | inactive
C=CN1CCCCCC1=O | inactive

Structure (SMILES) | Potency
C[N+]1(C)[C@@H]2CC(OC(=O)[C@H](CO)c3ccccc3)C[C@H]1[C@@H]1O[C@@H]12 (stereo partly specified) | inactive
CC(C)C[C@@H](N)C(=O)O | inactive
CCCCCCCCCCCCSC | inactive
C=CCOCC(O)CO (stereo unspecified) | inactive
CC(=O)Oc1cccc(C)c1 | inactive
CC1=CCC(O)(C(C)C)CC1 (stereo unspecified) | inactive
CCOC(=O)COC(=O)c1ccccc1C(=O)OCC | inactive
COC(=O)Nc1ccc(Cl)c(Cl)c1 | inactive
CCCCCCC1CCC(=O)O1 (stereo unspecified) | inactive
C=CC(C)(CCC=C(C)C)OC(=O)CC (stereo unspecified) | inactive
CC(=O)c1ccc2ccccc2c1 | inactive
CC(C)(C)C(=O)Oc1ccc(S(=O)(=O)Nc2ccccc2C(=O)NCC(=O)O)cc1 | inactive
CC(N)C12CC3CC(CC(C3)C1)C2 (stereo unspecified) | inactive
CCC(=O)OCc1ccccc1 | inactive
CC(C)C1CCC(O)CC1 (stereo unspecified) | inactive
COc1cc(C(=O)OC(COCCC(C)C)CN2CCOCC2)cc(OC)c1OC (stereo unspecified) | inactive
